From ChEMBL document CHEMBL1157539, “Thousands of chemical starting points for antimalarial lead identification” (Nature, 2010)

Key:
Assay type in all cases: functional
[1] = test system: Plasmodium falciparum; assay: GSK_TCMDC: Inhibition of Plasmodium falciparum 3D7 in whole red blood cells, using parasite LDH activity as an index of growth. Test compounds present at 2uM
[2] = test system: Plasmodium falciparum; assay: GSK_TCMDC: Inhibition of Plasmodium falciparum Dd2 in whole red blood cells, using parasite LDH activity as an index of growth. Test compounds present at 2uM
[3] = test system: HepG2; assay: GSK_TCMDC: Percent inhibition of human HepG2 cell line. Test compounds present at 10uM.

| SMILES | Inhibition [1] [%] | Inhibition [2] [%] | Inhibition [3] [%] |
| --- | --- | --- | --- |
| COc1ccc(CN2CCC(CN3CC4(OC3=O)c3ccccc3-c3ccccc34)C2)c(O)c1 (stereo not drawn) | 100 | 79 | 22 |
| Cc1ccccc1C1CCN(C2CCC(NC(=O)c3csc(-c4cccc(Cl)c4)n3)CC2)CC1 (stereo not drawn) | 85 | 42 | 33 |
| Nc1nc(N)c2c3c(cnc2n1)CCCC3 | 95 | 0 | 61 |
| CCC[C@@H]([C@@H](CC1CCCCC1)C(=O)N[C@H](C(=O)Nc1nccs1)C(C)(C)SCCOCCOCC)N(O)C=O | 100 | 97 | 40 |
| CC(C)CNC(=O)CN1C(=O)C(c2ccccc2)(c2ccccc2)N=C1N | 94 | 46 | 15 |
| C=CC[C@H](NC(=O)c1ccc(NS(=O)(=O)c2ccc3nc(N)[nH]c(=O)c3c2)cc1)C(=O)OCCCC | 97 | 2 | 61 |
| COc1cc2nccc(Nc3ccc(NC(=O)c4ccc(C)cc4)c(O)c3)c2cc1OC.Cl | 100 | 77 | 96 |
| Cc1[nH]c(C)c(-c2ccc(Oc3ccc(O)cc3)cc2)c(=O)c1Cl | 91 | 87 | 0 |
| COc1cccc2cc(C(=O)N[C@@H](CC(C)C)C(=O)NC(/C=N/NC(=O)c3ccccc3)CCc3ccccc3)oc12 (stereo partly drawn) | 88 | 73 | 8 |
| CC(C)COc1ccc(Cl)cc1Cc1nc(-c2nc3ccc(CN4CCCCC4)cc3[nH]2)co1.Cl | 100 | 70 | 49 |
| Cc1ccc(N2C(N)=NC(N)=NC2c2ccccc2)cc1.Cl (stereo not drawn) | 94 | 1 | 11 |
| CC(C)(C)c1cc(Cn2ccnc2)cc(C(C)(C)C)c1O | 85 | 3 | 4 |
| COc1cccc(C(=O)NCc2cccs2)c1OCc1ccccc1 | 96 | 0 | 0 |
| O=C(O)C(F)(F)F.O=S(=O)(/C=C/c1ccccc1)N(Cc1ccc(-c2ccc(CNCCc3ccccn3)cc2)cc1)CC1CCCCN1 (stereo not drawn) | 100 | 97 | 46 |
| Cl.O=c1cc(NCCCCNCc2ccc(Br)c(Br)c2)[nH]c2ccccc12 | 98 | 14 | 13 |
| Cl.Nc1ccc2c(N)c3ccccc3nc2c1 | 93 | 74 | 20 |
| c1ccc(Oc2ccc(Nc3ccnc4cc(-c5cccc(CNCCN6CCOCC6)c5)ccc34)cc2)cc1 | 100 | 98 | 12 |
| CCCCCCCCNc1c2ccc(Cl)cc2nc2ccc(OC)cc12.Cl | 89 | 96 | 11 |
| Cc1cc(-c2ccc3c(c2)CCN(CCC2CCC(NC(=O)/C=C/c4ccc(F)cc4)CC2)CC3)on1.Cl (stereo not drawn) | 98 | 47 | 29 |
| COc1cc2nc(N3CCC(CNC(=O)c4ccc(-c5ccc(C(=O)N(C)C)cc5OCCN(C)C)cc4)CC3)nc(N)c2cc1OC | 95 | 0 | 0 |
| CCCC(C)c1ccc(N2C(N)=NC(N)=NC2(C)C)cc1.Cl (stereo not drawn) | 90 | 7 | 51 |

| SMILES | Inhibition [1] [%] | Inhibition [2] [%] | Inhibition [3] [%] |
| --- | --- | --- | --- |
| Fc1ccc2[nH]c(-c3ccc(-c4ccc(CNCCc5cccnc5)cc4)s3)nc2c1.O=C(O)C(F)(F)F | 100 | 99 | 40 |
| O=C(Nc1ccc(C(F)(F)F)cc1)c1ccc(S(=O)(=O)NC2CCN(CC3CCCCC3)CC2)cc1.O=C(O)C(F)(F)F | 100 | 20 | 30 |
| Cc1cc(=O)[nH]c(-n2nc(C)cc2NC(=O)C2(c3ccc(Cl)cc3)CCCC2)n1 | 96 | 97 | 30 |
| CCCn1c(Sc2ccc(C#N)c([N+](=O)[O-])c2)nnc1-c1ccc(Cl)cc1 | 96 | 95 | 12 |
| O=C(N[C@@H](CC1CCCCC1)C(=O)NC1CCCCCC1)c1ccc(O)c(-c2ccc(Cl)c(Cl)c2)c1 | 99 | 100 | 0 |
| O=C(NCc1cccc(Cl)c1)c1ccc(CNC2CCN(Cc3ccccc3)CC2)cc1.O=C(O)C(F)(F)F | 100 | 50 | 13 |
| O=C(Nc1ccc(N2CCNCC2)cc1)c1ccn2ncc(-c3cccc(Cl)c3)c2n1 | 96 | 53 | 79 |
| N#Cc1ccc(N2CCN(Cc3cccc(-c4ccc(-c5nc6ccccc6[nH]5)cc4)c3)CC2)nc1.O=C(O)C(F)(F)F | 89 | 40 | 45 |
| CN(C)CCNCc1cccc(-c2cccc(-c3nc4ccccc4[nH]3)c2)c1.O=C(O)C(F)(F)F | 100 | 63 | 7 |
| COc1ccc(N2CCN(CCCCNC(=O)c3ccc(NC(=O)c4ccc(Cl)cc4)cc3)CC2)c(C)c1 | 100 | 51 | 42 |
| COc1cc(NC(=O)c2nn(CCCN3CCC(N4CCCC4)CC3)cc2-c2ccc(Cl)c(Cl)c2)cc(OC)c1OC | 100 | 100 | 76 |
| COc1ccc(CNCc2ccc(-c3cccc(-c4nc5ccccc5[nH]4)c3)cc2)cc1.O=C(O)C(F)(F)F | 100 | 85 | 57 |
| COc1ccc(F)cc1-c1ccc(C(=O)N2CCCN(c3ccc(C(F)(F)F)cn3)CC2)cc1 | 100 | 100 | 4 |
| O=C(NC1CCN(Cc2cccc(C(F)(F)F)c2)CC1)c1ccc(-c2cccc(C(F)(F)F)c2)s1.O=C(O)C(F)(F)F | 94 | 54 | 36 |
| COc1ccc(-c2cccc(NC(=O)c3cccc(C#N)c3)c2)cc1CN(C)CCO.O=C(O)C(F)(F)F | 96 | 30 | 28 |
| CCN1CCN(c2cc(C)c3cc(NC(=O)c4cccc(OC)c4)ccc3n2)CC1 | 99 | 15 | 5 |
| OC1(C(F)(F)F)CC(c2ccccc2)=NN1c1nncc(-c2ccccc2)n1 (stereo not drawn) | 99 | 3 | 0 |
| CC[C@H](C)CNC(=O)c1ccnc(-c2cccc(CN3CCC(N4CCCC4)CC3)c2)c1.O=C(O)C(F)(F)F | 97 | 12 | 0 |
| Cc1cccc2nc(-c3cccc(-c4ccc(NC(=O)c5ccoc5)cc4)c3)[nH]c12 | 99 | 56 | 65 |
| CC(C)c1ccc(-c2noc(SCC(=O)N(C)c3ccc(F)cc3)n2)cc1 | 84 | 77 | 7 |
| Cc1ccc(NC(=O)c2ccc(C(=O)NC3CCN(CC4CCCCC4)CC3)cc2)cc1.O=C(O)C(F)(F)F | 93 | 0 | 36 |

| SMILES | Inhibition [1] [%] | Inhibition [2] [%] | Inhibition [3] [%] |
| --- | --- | --- | --- |
| Cc1cc2[nH]c(-c3ccc(C(=O)NCCCN4CCN(c5cccc(Cl)c5)CC4)cc3F)nc2cc1Cl | 99 | 79 | 0 |
| CCNC(=O)N[C@@H]1CN[C@@H](C#Cc2cc3c(Nc4ccc(OCc5cccc(F)c5)c(Cl)c4)ncnc3s2)C1 | 85 | 27 | 0 |
| COc1ccc(CNCc2ccc(-c3ccc(-c4nc5cc(C(F)(F)F)ccc5[nH]4)cc3)cc2)cc1.O=C(O)C(F)(F)F | 100 | 99 | 75 |
| CC(=O)c1ccc(O)c(CC(O)CO)c1 (stereo not drawn) | 100 | 0 | 3 |
| COc1cccc(CCNc2nc(NCc3ccccc3)c3cc(OC)c(OC)cc3n2)c1 | 100 | 99 | 20 |
| Cn1c(N)cc(-c2ccc(Br)cc2)c2c(=O)nc(N)nc1-2 | 80 | 57 | 5 |
| O=C(Cc1ccc(NC(=O)c2ccc(O)c(-c3ccc(Cl)c(Cl)c3)c2)cc1)NCCN1CCOCC1 | 94 | 24 | 10 |
| CC(=O)Nc1ccc(C(=O)Nc2cccc(-c3ccc(-c4nc5cc(C(F)(F)F)ccc5[nH]4)cc3)c2)cn1 | 100 | 100 | 46 |
| FC(F)(F)c1cccc(CNC2CCN(CC3CCCCC3)CC2)c1.O=C(O)C(F)(F)F | 100 | 12 | 0 |
| O=C(CSc1nc2ccc([N+](=O)[O-])cc2s1)Nc1ccccc1-c1ccccc1 | 80 | 49 | 0 |
| Cc1ccc(NC(C)C(=O)Nc2ccccc2)cc1S(=O)(=O)N1CCCCCC1 (stereo not drawn) | 99 | 97 | 12 |
| CCCCCOc1ccc(C(O)C(CN2CCCCC2)c2ccccc2)cc1.Cl (stereo not drawn) | 98 | 95 | 11 |
| O=C(/C=C/c1ccc(Cl)c(Cl)c1)NC1CCC(CN2CCC(c3nc4cc(O)ccc4[nH]3)CC2)CC1 (stereo not drawn) | 100 | 84 | 41 |
| N#Cc1cc(C(=O)c2cc(Cl)ccc2O)cn(-c2cccc(C(F)(F)F)c2)c1=O | 87 | 7 | 0 |
| COc1ccc2ccccc2c1CCCCN1CCN(CC(c2ccc(F)cc2)N2CCN(C(C)C)CC2)CC1.Cl (stereo not drawn) | 100 | 83 | 92 |
| COc1cc2nccc(Nc3ccc4c(cnn4Cc4ccccc4F)c3)c2cc1OC.Cl | 100 | 91 | 55 |
| O=C(O)C(F)(F)F.O=S(=O)(NCCN1CCCC1)c1ccc(-c2cccc(CNCCc3cccs3)c2)s1 | 99 | 44 | 39 |
| O=C(NCCc1ccccc1)N(Cc1ccc(-c2cccc(CN3CCNCC3)c2)cc1)C1CCN(Cc2ccccc2)CC1.O=C(O)C(F)(F)F | 90 | 29 | 27 |
| O=c1cc(NCCCNC2CCCc3c2cc(Cl)c(Cl)c3Cl)[nH]c2ccccc12 (stereo not drawn) | 100 | 64 | 6 |
